Bioassay records: PubChem, National Center for Advancing Translational Sciences (NCATS)
A selection: hits, their analogues and other compounds. The true share with any hit is near 2.1%.
Abeta yeast res: compounds reversing amyloid beta toxicity in yeast; yeast expressing A-beta42, growth rescue, OD600, 48 h; response scale: 0% DMSO, 100% iron-clioquinol control; Potency, µM (highest dose often 46.1 µM), most hits filed as activators; actives 0.063% (n = 410,000); AID 1347071; also: nearly all actives have a fitted effect of over 55% in size
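Growth rescue measured by 600 nm absorbance after 48 h yeast culture at 30 C with compound. Values normalized between DMSO and an equimolar ferric chloride plus clioquinol control.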
aSyn yeast inh: rescues yeast growth from alpha-synuclein toxicity; AID 652106; actives 0.14% (n = 370,000); Potency, µM (series often up to 46.1 µM), for the others: at the top dose growth rescue (activation), actives largely listed as activators; Yeast expressing alpha-synuclein, growth rescue, BacTiter-Glo, 24 h; also: % of control where 0% means no effect; nearly all actives have a fitted effect of over 65% in size
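Galactose-induced alpha-syn yeast (OD600=0.02, raffinose-pregrown) + pinned cpd, 24 hr, 30 deg C; growth by BacTiter-Glo luminescence. Growth restoration scores as activation.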
TDP-43 yeast inh: TDP-43 toxicity inhibition in yeast; TDP-43 expressing yeast growth rescue, BacTiter-Glo, 24 h; Potency, µM (doses to about 46.1 µM), for inactives: top-dose growth rescue (activation), hits mostly activators; actives 1.8% (n = 410,000); also: % of control where 0% means no effect; nearly all actives have a fitted effect of over 50% in size
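Readout is BacTiter-Glo luminescence of cell growth, so inhibitors register as activators. TDP-43-expressing yeast at OD600=0.02 in galactose medium, after raffinose pregrowth to mid-log, were incubated with compound for 24 hr at 30 deg C.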
FUS suppressor: FUS proteinopathy suppression in yeast; S. cerevisiae FUS-expressing, growth rescue, OD600, 24 h; Potency, µM (doses to about 76.6 µM), hits mostly activators; actives 0.24% (n = 390,000); AID 1347120;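 also: plate controls were DMSO vehicle for no effect and reference control for full effect; nearly all actives have a fitted effect of over 55% in size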
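Yeast expressing FUS under galactose induction, OD 0.005 in 2% galactose medium; compounds in a dilution series, 24 h at 30C. Growth rescue by absorbance at 600 nm; CP55940 positive control, DMSO negative.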
Numbers without * were called inactive; i = inactive; u = inconclusive; x = not tested or not shown. Calls follow the shape of the dose curve; as a rule, active = well fitted curve in the direction sought with a large enough effect; inconclusive = small, poorly fitted or top-dose-only effect, or another doubt; inactive = no such curve, though single readings can be large; an effect the other way counts as inactive or inconclusive. Potency is read from the fitted curve at half-maximal effect.

SMILES	Abeta yeast res	aSyn yeast inh	TDP-43 yeast inh	FUS suppressor
Cc1ccc(C2CC(=O)Nc3c2ccc2ccccc32)cc1[N+](=O)[O-] (stereo not drawn)	i	11%	25µM*	i
O=C(CSc1nnc(COc2ccccc2)n1-c1ccccc1)Nc1ccc(S(=O)(=O)Nc2nccs2)cc1	x	x	x	20µM*
COc1ccc(-c2nc3ccc([N+](=O)[O-])cc3[nH]2)cc1	i	11%	16%	i
Cc1c(C(=O)N(C)c2ccccc2)sc2nc(-c3ccc(F)cc3)cn12	i	x	35µM*	i
CCCCCn1c(=O)c2ccccc2n2c(=S)[nH]nc12	i	9%	11µM*	i
S=C(Nc1ccccc1)N1CCc2ccccc21	u	1%	13µM*	i
CC1(C(=O)Nc2cccc(C(F)(F)F)c2)Cc2ccccc2C(=O)O1 (stereo not drawn)	i	x	35µM*	i
COc1ccc(C2=NS(=O)(=O)N(C)C(C(=O)Nc3ccc(OC(F)(F)F)cc3)=C2)cc1	i	x	20%	i
OC(c1ccccc1)(c1nc(-c2cccc(C(F)(F)F)c2)cs1)C(F)(F)F (stereo not drawn)	i	-84%	-92%	i
O=C(CSCC(=O)N1CCCCC1)Nc1nc(-c2cccs2)cs1	i	-1%	32µM*	i
COc1ccc(C2Nc3cccc(O)c3C(=O)N2Cc2ccccc2)cc1COc1ccc(NC(C)=O)cc1 (stereo not drawn)	i	x	x	11µM*
COc1ccc(C(=O)N/N=C/C(Br)=C/c2ccccc2)cc1	i	-12%	2%	i
CC(c1ccccc1)n1c(-c2ccccc2)n[nH]c1=S (stereo not drawn)	x	9%	x	x
O=C(CCl)N1c2ccccc2Oc2ccc3ccccc3c21	i	-43%	u	u
Cc1ccc2c(=O)cc(C(=O)Nc3ccc(S(=O)(=O)N4CCC(C)CC4)cc3)oc2c1C	i	x	5%	i
Cc1ccc(-n2ncc3c(NC4CCCCCC4)ncnc32)cc1Cl	i	x	u	i
O=S1(=O)CC2c3ccccc3CCN2CN1Cc1ccccc1 (stereo not drawn)	x	x	x	i
Cc1ccc(CN=c2c([N+](=O)[O-])nn(-c3cccc(C)c3)n2O)cc1	i	3%	16µM*	i
Cc1cc(N2CCN(Cc3ccccc3)CC2)n2nc(C)nc2n1	x	x	x	i
N/C(Cc1ccc([N+](=O)[O-])cc1)=N\OC(=O)c1cccc(Br)c1	i	-73%	-93%	i
CCN1C(=O)C(CC(=O)Nc2ccccc2Cl)N(NC(=O)c2cccc(F)c2)C1=S (stereo not drawn)	i	15%	6.3µM*	x
Cc1cccc(NC(=O)Cn2cc(S(=O)(=O)N3CCCC3)c(S(=O)(=O)N3CCCC3)c2)c1C	i	x	12%	i
CCn1c(/C=C\c2ccccc2C)nc2ccccc2c1=O	i	-5%	22µM*	i
O=C(NC(=S)Nc1ccccc1N1CCCCC1)c1ccco1	i	2%	35µM*	i
O=C(Nc1nccs1)c1ccc(CSc2ccccc2)o1	i	-18%	11µM*	i
SMILES	Abeta yeast res	aSyn yeast inh	TDP-43 yeast inh	FUS suppressor
O=C(Cc1ccccc1)Nc1c(C(=O)c2ccccc2)oc2ccccc12	i	x	15%	i
Nc1ccc(Sc2ccc([N+](=O)[O-])cc2)cc1	i	20µM*	u	i
Cc1oc(C(=O)O)cc1COc1cccc2ccccc12	i	2%	32µM*	i
CCCOC(=O)c1cccc(NC(=O)c2c(-c3ccccc3Cl)noc2C)c1	i	x	u	i
COc1cccc(-c2nc(CCl)cs2)c1	i	-8%	11µM*	i
O=C(NCc1ccccc1)C1C(c2ccc3c(c2)OCO3)=Nc2ccccc2N1C(=O)c1ccccc1 (stereo not drawn)	i	-1%	13µM*	i
O=C(COc1ccccc1Cl)Nc1ccc(N2CCN(C(=O)c3ccccc3)CC2)cc1	i	0%	22µM*	i
O=S1(=O)Nc2c(cc(Cl)c3ccc(Cl)nc23)-c2ccccc21	x	-19%	x	x
CCOc1cc(N2CCOCC2)c(OCC)cc1NC(=O)COC(=O)CCOc1ccc(C(C)(C)C)cc1	i	22%	22µM*	i
CCOc1ccccc1NC(=O)C(C)n1nnc2sc3c(c2c1=O)CCCC3 (stereo not drawn)	i	x	-20%	i
CC(C)C(=O)Nc1ccc(N2CCN(C(=O)c3cccs3)CC2)cc1	i	-6%	5%	i
O=C(c1cccc([N+](=O)[O-])c1)N1CCN(c2ccc(Cl)cc2)CC1	i	12%	u	x
COc1cc(OC)cc(C(=O)NCCc2csc(-c3ccc(C(F)(F)F)cc3)n2)c1	i	x	18µM*	i
O=C(NC1CCCCCC1)c1ccc(CS(=O)(=O)Cc2ccccc2F)o1	i	3%	1%	i
CN(CCOC(=O)CSc1ccccc1)C1CN(Cc2cn(Cc3ccccc3F)nn2)S(=O)(=O)C1 (stereo not drawn)	x	x	x	i
CCCn1nc(NC(=O)C2CCCO2)c2cc3ccc(C)cc3nc21 (stereo not drawn)	i	-3%	2%	i
Cc1ccnc(NC(=O)Cc2ccc(-c3ccccc3)cc2)c1	i	5%	14µM*	i
c1ccc2c(c1)OCCc1c-2[nH]c2ccccc12	i	-3%	13µM*	i
CCOc1ccc(NC(=S)NC(=O)c2c(Br)cnn2C)c([N+](=O)[O-])c1	i	-4%	16µM*	i
C[C@@]12C(=O)Nc3ccc(F)cc3C(=O)N1[C@H]1c3ccccc3OC[C@@H]1[C@@H]2c1ccccc1	i	7%	14µM*	u
O=C(N/N=C/c1ccccn1)c1sc2ccccc2c1Cl	u	3.2µM*	u	i
COc1cc(NC(=O)CSc2nc3nc(C)c(Cc4ccc(C)cc4)c(C)n3n2)cc(OC)c1	i	x	20%	32µM*
C=CCN1C(=O)[C@H](CC(=O)NCC23CC4CC(CC(C4)C2)C3)[C@@]2(C(=O)OC)CCCCC=C12	x	x	x	i
C/C(=N\Nc1cc(-c2ccccc2)nc(-c2ccccc2)n1)c1ccc(O)c(C)c1	i	4%	16µM*	i
Cc1ccc(OCCCSc2nc(-c3ccc(C(C)(C)C)cc3)nc3cc(=O)[nH]n23)cc1C	i	x	15%	i
Cc1ccc2c(C(=O)CNc3nc(C)c(C)s3)c(C)[nH]c2c1	x	-2%	x	x
Brc1ccc(-c2csc(-c3ccncc3)n2)cc1	i	1%	11µM*	x
COC(=O)c1ccc(C(=O)OC)c(NC(=O)c2c(-c3ccccc3)noc2C)c1	i	-8%	-11%	i
